This is a sample that favours compounds with a hit; in the whole collection about 3.5% have one here.
FBW7 act: activators of human E3 ligase FBW7 | Q969H0 | AlphaScreen FBW7–phospho-cyclin E peptide binding, activator screen | actives 0.13% (n = 650,000) | normalized activity (activation), % at 26.1 µM; in the data active means normalized activity above about 1.9%;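 further: purified mutant Fbw7 with reduced substrate affinity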
GPR151 ag: activators of human GPR151; Q8TDV0; actives 1% (n = 650,000); activation, % at 11.2 µM; PathHunter beta-arrestin GPR151 cells, luminescence; in the data active means activation above about 4.9%;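 further: 0% = median of compound wells and 100% = cells with positive control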
Target sequence (Q8TDV0 whole entry, looked up): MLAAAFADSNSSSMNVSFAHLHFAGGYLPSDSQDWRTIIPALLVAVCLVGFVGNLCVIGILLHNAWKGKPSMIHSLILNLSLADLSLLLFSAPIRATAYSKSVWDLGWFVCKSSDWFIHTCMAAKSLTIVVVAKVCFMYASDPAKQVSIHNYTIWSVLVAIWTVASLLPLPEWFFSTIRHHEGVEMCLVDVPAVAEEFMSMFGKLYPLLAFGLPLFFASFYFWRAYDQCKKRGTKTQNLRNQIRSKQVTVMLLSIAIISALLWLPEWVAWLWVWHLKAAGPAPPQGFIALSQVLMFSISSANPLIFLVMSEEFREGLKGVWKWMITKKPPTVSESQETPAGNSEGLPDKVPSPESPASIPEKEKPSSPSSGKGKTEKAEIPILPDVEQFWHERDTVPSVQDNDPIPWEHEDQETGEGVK
TEAD-YAP inh: TEAD-YAP interaction inhibition. HEK-TIYL cells, TEAD-Gal4/YAP UAS-luciferase luminescence. inhibition, % at 9.12 µM. actives 1.4% (n = 640,000); in the data active means inhibition above about 32%;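 further: 0% = median of test compound wells and 100% = reference inhibitor wells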
MITF inh: human MITF inhibition, primary screen. O75030. AlphaScreen MITF homodimerization, bead proximity signal. inhibition, % at 2.6 µM. actives 0.91% (n = 650,000). AID 1259374; in the data active means inhibition above about 50%;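 further: 0% = vehicle wells with protein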
GPR151 confirm: confirmation of human GPR151 activators | shares compounds with GPR151 ag | GPR151 PathHunter beta-arrestin cells, luminescence, 90 min; % of EA-reagent control over plate median | activation, % at 11.2 µM | 6,700 tested, under 10 active;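 active means mean percent activation across replicates above the confirmation screen cutoff of 4.91%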
GPR119 counter: activates human GPR119 in a GPR151 counter-screen; actives 0.3% (n = 6,700); shares compounds with GPR151 ag; activation, % at 11.2 µM; GPR119 PathHunter beta-arrestin cells, luminescence, 90 min; 0 = compound-well median, 100 = enzyme-acceptor control;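 active means mean percent activation in the counterscreen above 29.09%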;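 further: counterscreen on off-target GPR119 to flag nonselective hits from the GPR151 activator screen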
Active calls of the source: *; . = not tested or not shown; ! = not confirmed by another sample.

SMILES	FBW7 act	GPR151 ag	TEAD-YAP inh	MITF inh	GPR151 confirm	GPR119 counter
O=C(NCc1ccccc1)C1(c2ccccc2)CCN(S(=O)(=O)c2ccccc2)CC1	0.1	5.6*	4.7	-8.3	-0.5	-12.3
CC(C)(C)C(=O)OCN1c2nonc2N(COC(=O)C(C)(C)C)c2nonc21	-0.2	7.9*	-0.6	-9.3	0.3	0.3
COc1ccc(C2C(C(=O)NCC3COc4ccccc4O3)c3ccccc3C(=O)N2c2ccc(OC)cc2)cc1 (centres undefined)	0.4	7.2*	7.8	8.3	0.0	-8.2
Cn1c2ccccc2c2cc(C(=O)NN)sc21	0.1	1.6	6.6	-2.0	.	.
CC[C@@H]1NC(=O)[C@@H]2C[C@H](NC(=O)c3cccc(F)c3F)CN2C1=O	0.3	9.7*	8.9	5.8	0.1	5.0
Cc1ccc(-c2csc(NC(=O)c3cccc(Oc4ccccc4)c3)n2)cc1	0.3	0.3	-10.3	19.3	.	.
CN(C)c1cccc(C(=O)OCc2nnc(-c3ccccc3)o2)c1	0.0	6.6*	3.5	-2.3	-0.7	-0.9
CCOc1cccc(C2CC(c3ccc(C)cc3)=NC(c3cc(Br)ccc3OC)N2)c1O (centres undefined)	0.0	0.6	-37.9	4.4	.	.
CC1=NN(c2cccc3ccccc23)C(=O)C1	-2.0	-1.1	8.2	9.9	.	.
O=C(Nc1cccc(Br)c1)Nc1nnc(N2CCCCCC2)s1	0.1	0.0	-6.8	0.5	.	.
O=C1C(Cl)=C(NCCO)C(=O)N1c1ccc(Cl)cc1	0.5	5.1*	14.1	25.2	0.0	4.4
Cn1c(=O)oc2cc(S(=O)(=O)N3CCC(N4CCCCC4)CC3)ccc21	0.1	5.9*	-4.2	16.2	-1.0	-8.6
COc1ccc(NC(=O)Cn2c(=O)oc3cc(S(=O)(=O)N4CCCC4)ccc32)cc1	0.1	5.0*	14.2	5.4	0.3	-2.1
O=S(=O)(NCC(c1ccco1)N1CCc2ccccc21)c1ccc(F)cc1 (centres undefined)	-0.1	9.1*	4.0	3.3	-0.6	-8.3
COc1ccc(-c2cc(=O)oc3c(O)c(O)ccc23)cc1	-0.3	8.2*	13.6	-2.9	-0.6	0.8
Nc1cccc(C(=O)OCC(=O)NC2CCCc3ccccc32)c1 (centres undefined)	0.1	5.2*	9.2	3.9	-0.8	-2.5
CCC(C)c1ccccc1OCCCNCCN (centres undefined)	0.1	0.9	15.2	13.4	.	.
Cc1cc(/C=C(/C#N)c2cccc(Cl)c2)c(C)n1C	0.0	5.6*	-10.8	0.7	-0.3	0.3
CCc1cc(=O)oc2cc(OC(=O)c3ccco3)ccc12	-0.1	6.8*	7.9	-7.0	-0.1	-2.6
Cn1cc(CN2CCOCC2)c(-c2ccc3c(c2)OCCO3)n1	-0.1	9.2*	11.3	-0.7	-0.1	3.1
O=C(O)c1cc(N2C(=O)c3ccc(Oc4ccc5c(c4)C(=O)N(c4ccc(Cl)c(C(=O)O)c4)C5=O)cc3C2=O)ccc1Cl	-0.2	-0.5	0.9	-9.4	.	.
Cc1ccc(CCn2c(C)c(C)c3ccccc32)cn1	0.5	3.0	-3.3	9.4	.	.
CNc1ccc(Cl)cc1C(O)c1ccccc1 (centres undefined)	0.1	0.6	4.2	15.6	.	.
Cc1ccc2c(c1)c(=O)c1ccccc1n2CCCC(=O)Nc1ccc(Br)cn1	0.5	17.0*	37.5*	-6.0	0.5	16.2
COc1cc2c(cc1C1NC(=S)NC(C)=C1C(=O)N(C)C)CCCC2 (centres undefined)	0.0	8.9*	6.1	0.3	-0.4	-1.9
SMILES	FBW7 act	GPR151 ag	TEAD-YAP inh	MITF inh	GPR151 confirm	GPR119 counter
OC1CCN(c2nc3nonc3nc2N2CCCCCC2)CC1	0.0	0.5	-0.1	0.1	.	.
O=C(CSc1cccc[n+]1[O-])Nc1ccc(S(=O)(=O)N2CCCC2)cc1	0.4	6.4*	2.6	-10.3	0.0	-1.6
CC(=O)N1CCc2cc(Br)cc(S(=O)(=O)N3CCCCC3C)c21 (centres undefined)	0.2	2.6	1.1	7.9	.	.
COc1cccc(/C=N\NC(=O)c2ccc(C)nc2)c1	0.1	-1.9	-10.4	17.5	.	.
COc1ccccc1CN1CCC2(CCC(CNC(=O)c3ccn(C)n3)O2)CC1 (centres undefined)	0.2	6.4*	3.3	-3.0	0.1	-2.5
CCOc1ccc(/C=C2/N=C(c3cncc(Br)c3)OC2=O)cc1	-0.1	5.0*	3.9	17.6	-0.4	-10.8
CCOC(=O)CSc1nc2nccnc2c(=O)n1Cc1ccccc1	0.1	5.0*	0.6	4.7	0.3	-1.5
CC(=O)Nc1ccc(C(=O)N2CCOCC2)cc1	0.6	-0.8	6.8	13.5	.	.
O=C(Nc1cccc2ccc(-n3cccc3)nc12)c1ccco1	-0.1	-0.8	-5.5	-4.5	.	.
COCC(=O)N1CCCc2ccc(NS(=O)(=O)c3cc(C)ccc3C)cc21	0.0	6.8*	14.3	6.3	0.3	0.0
Fc1ccc2nc(N3CCN(c4nc5ccccc5s4)CC3)sc2c1	0.1	14.7*	2.4	10.0	-0.5	-7.0
COc1cc(/C=C2\SC(=S)N(CCS(=O)(=O)O)C2=O)cc(OC)c1O	-1.2	-0.5	0.2	15.9	.	.
COc1ccccc1Nc1nc(Cl)ccc1[N+](=O)[O-]	0.1	5.0*	-8.5	0.9	0.2	1.7
CC1CCN(CC(=O)Nc2ccccc2)CC1	0.1	-0.8	11.3	6.8	.	.
O=C(NC1CC1)c1ccc(Cn2cc(Br)cn2)o1	0.2	0.2	-3.5	16.4	.	.
CCC(C)c1ccccc1NC(=S)NC(C)=O (centres undefined)	0.3	31.1*	10.8	6.2	0.5	7.6
CC(=O)c1cccc(NC(=O)/C(=C/c2ccccc2)NC(=O)c2ccccc2)c1	-0.3	0.7	-4.6	-1.9	.	.
COc1cccc(NC(=O)CSc2cn(CC(=O)N3CCC(C)CC3)c3ccccc23)c1	0.0	5.1*	-1.3	15.4	0.9	3.2
COCCNC(=O)CSc1nc(-c2ccc(SC)cc2)[nH]c1-c1ccc(OC)cc1	-0.1	-1.1	10.9	3.0	.	.
CCCOC(=O)C1=C(C)NC(=O)NC1c1cccc(OC)c1 (centres undefined)	-0.3	1.3	-11.3	-1.0	.	.
COC(=O)C1=CN(Cc2ccc(F)cc2)C=C(C(=O)OC)C1c1ccccc1Cl	1.7	-0.2	-4.4	-1.4	.	.
Cc1cc(OCC(=O)NCc2cccnc2)ccc1[N+](=O)[O-]	0.0	5.2*	-7.2	2.2	-0.8	2.2
CCN1CCN(C(=O)CN(C)S(=O)(=O)c2ccc(Cl)cc2)CC1	-0.1	19.8*	-1.4	8.1	-0.3	-1.6
O=C(Cn1ncc2cccn2c1=O)Nc1ccccc1F	0.0	1.3	0.8	-7.6	.	.

Screening data: PubChem, The Scripps Research Institute Molecular Screening Center
